{"source": "PubChem BioAssay AID1220", "about": "(Sanford-Burnham Center for Chemical Genomics, 2008)", "note": "In all, about 190,000 compounds went through this assay and about 1,300 (0.68%) were called active. No stated cut-off is given here; in the data, active means inhibition above about 50%; inactive means the rest. Shown is part of a subset that was picked to be rich in actives.", "data": [{"biological_target": "Mannose-6-phosphate isomerase (Homo sapiens) (UniProt P34949)", "sequence (P34949 whole entry, looked up)": "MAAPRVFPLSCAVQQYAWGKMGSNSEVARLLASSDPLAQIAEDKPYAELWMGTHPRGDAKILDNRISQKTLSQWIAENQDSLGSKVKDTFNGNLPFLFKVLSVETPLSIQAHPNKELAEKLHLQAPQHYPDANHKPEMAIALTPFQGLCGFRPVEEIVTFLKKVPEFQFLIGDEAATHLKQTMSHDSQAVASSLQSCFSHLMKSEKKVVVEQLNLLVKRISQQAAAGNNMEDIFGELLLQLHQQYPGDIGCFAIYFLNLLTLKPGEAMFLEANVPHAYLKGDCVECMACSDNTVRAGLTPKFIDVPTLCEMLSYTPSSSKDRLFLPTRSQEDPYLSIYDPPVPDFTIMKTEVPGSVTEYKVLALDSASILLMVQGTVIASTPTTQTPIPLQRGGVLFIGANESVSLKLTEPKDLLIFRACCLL", "assay": "human PMI inhibitors, high substrate, primary screen, biochemical, fluorescence intensity, high mannose 6-phosphate (AID 1220)", "settings": "recombinant PMI enzyme, coupled fluorescence intensity; at 20 µM; hits give high values", "values": [{"smiles": "COc1ccccc1NC(=O)C1=C(C)NC(=O)NC1c1ccccc1[N+](=O)[O-]", "note": "(stereo not drawn)", "inhibition": "19.9% (inactive)"}, {"smiles": "CCN(CC)S(=O)(=O)c1ccc(N2C(=O)Nc3ccccc3N2O)cc1", "inhibition": "-8.2% (inactive)"}, {"smiles": "O=C(Cc1c[nH]c2ccccc12)NCc1ccccc1F", "inhibition": "7.1% (inactive)"}, {"smiles": "COC(=O)CN1C(=O)C2(C(C#N)=C(N)Oc3cc(C)oc(=O)c32)c2ccccc21", "note": "(stereo not drawn)", "inhibition": "7.9% (inactive)"}, {"smiles": "COCC(=O)Nc1nnc(CCc2ccccc2)s1", "inhibition": "9.8% (inactive)"}, {"smiles": "Cc1cccc(-c2n[nH]c(=S)n2C)c1", "inhibition": "-8.8% (inactive)"}, {"smiles": "Cc1ccc2cn[nH]c2c1N", "inhibition": "58.3% (active)"}, {"smiles": "CCn1c(CN2CCN(C(=O)c3ccco3)CC2)nc2c1c(=O)n(C)c(=O)n2C", "inhibition": "-1% (inactive)"}, {"smiles": "Fc1ccc(Nc2cccc3nccnc23)cc1", "inhibition": "26.2% (inactive)"}, {"smiles": "CCN(C(=O)CSc1nnc(-c2ccncc2)n1-c1ccccc1)C1CCS(=O)(=O)C1", "note": "(stereo not drawn)", "inhibition": "-2.5% (inactive)"}, {"smiles": "CCCS(=O)(=O)C(=C(Nc1ccccc1)Nc1ccccc1)S(=O)(=O)CCC", "inhibition": "-4.7% (inactive)"}, {"smiles": "Cc1cc2c3c(c1)C1(C(=O)N3C(C)(C)CC2C)C(C#N)=C(N)Oc2cc(O)ccc21", "note": "(stereo not drawn)", "inhibition": "18.9% (inactive)"}, {"smiles": "Cc1ccc2nc(NC(=O)c3ccc(-c4nc5ccccc5s4)s3)sc2c1", "inhibition": "-17.4% (inactive)"}, {"smiles": "CCN1C(=O)/C(=C\\c2ccc3c(c2)OCO3)C(C(=O)OC)=C1C", "inhibition": "-6.5% (inactive)"}, {"smiles": "CCOC(=O)C1=C(CSc2nc(CC)c(C)cc2C#N)OC(N)=C(C#N)C1c1ccc(OC)cc1", "note": "(stereo not drawn)", "inhibition": "52.3% (active)"}, {"smiles": "COCCCNc1ncnc2c1[nH]c1ccccc12", "inhibition": "16.1% (inactive)"}, {"smiles": "CCN(CC)P(=O)(Nc1ccc(SC(F)F)cc1)c1ccc(N(C)C)cc1NC(=O)c1ccco1", "note": "(stereo not drawn)", "inhibition": "35.4% (inactive)"}, {"smiles": "Cc1c(C(N)=O)sc2ncn(CC(=O)NCCc3ccccc3)c(=O)c12", "inhibition": "-8.4% (inactive)"}, {"smiles": "CCOC(=O)C(NC(=O)Nc1ccc(C(N)=O)cc1)(c1ccccc1)C(F)(F)F", "note": "(stereo not drawn)", "inhibition": "-6.9% (inactive)"}, {"smiles": "CCOC(=O)c1sc(NC(C)=O)c(C(=O)OCC)c1C", "inhibition": "7.7% (inactive)"}, {"smiles": "CN1CCS/C1=C\\C=C1/SC(=S)N(CC(=O)O)C1=O", "inhibition": "19.8% (inactive)"}, {"smiles": "O=S(=O)(NCc1ccncc1)c1ccccc1", "inhibition": "-9.4% (inactive)"}, {"smiles": "COc1ccc(/C=C2\\CC/C(=C\\c3ccc(OC)c(OC)c3)C2=O)cc1OC", "inhibition": "20.6% (inactive)"}, {"smiles": "CC1Cc2ccccc2N1c1ncnc2c1nnn2Cc1ccccc1Cl", "note": "(stereo not drawn)", "inhibition": "-1.3% (inactive)"}, {"smiles": "Clc1ccc(-c2cn3cc(Br)ccc3n2)cc1Cl", "inhibition": "-15.2% (inactive)"}, {"smiles": "CC(Cl)c1cc(-c2ncc(C(F)(F)F)cc2Cl)no1", "note": "(stereo not drawn)", "inhibition": "-4.3% (inactive)"}, {"smiles": "CS(=O)(=O)N1CCN(c2ccccc2NC(=O)CSc2nnc(-c3ccco3)o2)CC1", "inhibition": "0.5% (inactive)"}, {"smiles": "CCC(C)C(=O)Nc1ccc(OC)cc1OC", "note": "(stereo not drawn)", "inhibition": "5.6% (inactive)"}, {"smiles": "COc1cc2ccnc(Cc3cccc(OC)c3OC)c2cc1OC", "inhibition": "44.9% (inactive)"}, {"smiles": "CCN(CC)c1ccc(/C=N/N=C(c2ccccc2)c2ccccc2)c(O)c1", "inhibition": "4.8% (inactive)"}, {"smiles": "COc1cccc(CNc2ccc(S(N)(=O)=O)cc2)c1OC", "inhibition": "-2.8% (inactive)"}, {"smiles": "Cc1ccc(-n2c(N)c(S(=O)(=O)c3ccccc3)c3nc4ccccc4nc32)cc1", "inhibition": "0.2% (inactive)"}, {"smiles": "c1cncc(CSc2ccc(-c3cccnc3)nn2)c1", "inhibition": "-3.2% (inactive)"}, {"smiles": "COc1ccc(CNCC(O)(c2ccccc2)c2ccccc2)cc1OC", "inhibition": "-0.4% (inactive)"}, {"smiles": "CCN1CCN(c2nc(-c3ccncc3)nc3ccccc23)CC1", "inhibition": "6.3% (inactive)"}, {"smiles": "CCOC(=O)C1CCCN(C(=S)NC2CCCCC2)C1", "note": "(stereo not drawn)", "inhibition": "2.4% (inactive)"}, {"smiles": "CC(C)=CC(=O)N1CCCc2ccccc21", "inhibition": "10.1% (inactive)"}, {"smiles": "Nc1cc2c(cc1C(=O)c1ccccc1F)OCCO2", "inhibition": "13.3% (inactive)"}, {"smiles": "CCCn1c(O)c(CN2CCCC(C)C2)c(C)c(C#N)c1=O", "note": "(stereo not drawn)", "inhibition": "39.4% (inactive)"}, {"smiles": "O=C1CC(N2CCN(c3ccc(O)cc3)CC2)C(=O)N1c1ccc2c(c1)OCO2", "note": "(stereo not drawn)", "inhibition": "60.4% (active)"}, {"smiles": "CCOCC(=O)Nc1nnc(COCC)s1", "inhibition": "-1.8% (inactive)"}, {"smiles": "CC(=O)N1C(=O)C2(C(C#N)=C(N)Oc3c2c(C)nn3-c2ccccc2)c2ccccc21", "note": "(stereo not drawn)", "inhibition": "62.8% (active)"}, {"smiles": "COc1ccc(CN=CC2=C(O)CC(C)(C)CC2=O)cc1", "inhibition": "12.4% (inactive)"}, {"smiles": "Cc1cc(=O)n2nc(N3CCC(C(=O)NC4CCCc5ccccc54)CC3)sc2n1", "note": "(stereo not drawn)", "inhibition": "-0.3% (inactive)"}, {"smiles": "COc1ccc(N(C(=O)Cn2nnc3ccccc32)C(C(=O)NC(C)(C)C)c2ccc(OC)c(O)c2)cc1", "note": "(stereo not drawn)", "inhibition": "-4% (inactive)"}, {"smiles": "COc1cccc(-c2nn3c(-c4cc(C)[nH]n4)nnc3s2)c1", "inhibition": "-5.7% (inactive)"}, {"smiles": "O=C(Nc1ccccc1)C1=C[C@H](c2ccccc2)C[C@H](OCc2ccc(CO)cc2)O1", "inhibition": "8.7% (inactive)"}, {"smiles": "CCOC(=O)c1c(C)n(C)c2ccc(O)c(CN3CCC(C)CC3)c12", "inhibition": "22.9% (inactive)"}, {"smiles": "C/C(=N\\NC(=O)CNc1cccc2ccccc12)c1ccc(Br)s1", "inhibition": "52% (active)"}, {"smiles": "Cc1ccc2c(c1)nnn2C1CCN(S(=O)(=O)c2ccc(C(=O)N3CC(C)CC(C)C3)cc2)CC1", "note": "(stereo not drawn)", "inhibition": "10.4% (inactive)"}, {"smiles": "CC(=O)OCCNc1cc(SCc2ccco2)c2nonc2c1[N+](=O)[O-]", "inhibition": "45.7% (inactive)"}, {"smiles": "Cc1ccc(/C=C2\\C(=O)Nc3ccccc32)o1", "inhibition": "6.8% (inactive)"}, {"smiles": "OCc1ccnc2c(O)cccc12", "inhibition": "59.6% (active)"}, {"smiles": "COc1ccc(/C=C2\\CC/C(=C\\c3ccc(OC)cc3OC)C2=O)c(OC)c1", "inhibition": "13.5% (inactive)"}, {"smiles": "CCN(CC)c1ccc(NC(=S)NC(=O)Cc2ccccc2)cc1", "inhibition": "50.1% (active)"}, {"smiles": "CCOCCCNC(=S)Nc1ccc2nc(N3CCCC3)cc(C)c2c1", "inhibition": "50.2% (active)"}, {"smiles": "CCC(C)NC(=O)CO/N=C/c1ccc(C(=O)OC)cc1", "note": "(stereo not drawn)", "inhibition": "23.9% (inactive)"}, {"smiles": "Cc1nn(-c2ccccc2)c2c1C1(C(=O)N3c4c(cccc41)C(C)CC3(C)C)C(C#N)=C(N)O2", "note": "(stereo not drawn)", "inhibition": "21% (inactive)"}, {"smiles": "CN(C)c1cc2c(c(N(C)C)c1)C(=O)c1ccccc1C2=O", "inhibition": "50.3% (active)"}, {"smiles": "COCCN(CCOC)Cc1c(O)ccc2c3c(c(=O)oc12)CCC3", "inhibition": "50.9% (active)"}, {"smiles": "CCOC(=O)C(=O)Nc1ccc([N+](=O)[O-])cc1OC", "inhibition": "16.8% (inactive)"}, {"smiles": "Cc1ccc(S(=O)(=O)N2CCC(=O)N(CCOCc3cccc(F)c3)CC2)cc1", "inhibition": "6.5% (inactive)"}, {"smiles": "CCOC(=O)c1ccccc1N=N/C(C(C)=O)=C(/C)O", "inhibition": "3.4% (inactive)"}, {"smiles": "CCN(CC)C(=O)c1cn(CC)c(=O)c2cc(OC)c(OC)cc12", "inhibition": "-0.2% (inactive)"}, {"smiles": "CC(=O)OCCNc1cc(SC(C)C)c2nonc2c1[N+](=O)[O-]", "inhibition": "52% (active)"}, {"smiles": "O=C(NCc1ccccc1)C1=C[C@@H](c2ccc(Br)cc2)C[C@@H](OCc2ccc(CO)cc2)O1", "inhibition": "55.2% (active)"}, {"smiles": "CC(Sc1cccc[n+]1[O-])C(=O)Nc1ccc(Oc2ccccc2)cc1", "note": "(stereo not drawn)", "inhibition": "0% (inactive)"}, {"smiles": "CCOC(=O)c1nn(-c2ccc(C)cc2)cc1O", "inhibition": "1.2% (inactive)"}, {"smiles": "Cc1c2cc(O)c(=O)cc-2oc2cc(O)c(O)cc12", "inhibition": "28.8% (inactive)"}, {"smiles": "CCCCCCn1c(=O)[nH]c2nc3cc(N)ccc3nc2c1=O", "inhibition": "24% (inactive)"}, {"smiles": "O=C1CC(N2CCN(Cc3ccc4c(c3)OCO4)CC2)C(=O)N1CCc1ccccc1", "note": "(stereo not drawn)", "inhibition": "4.8% (inactive)"}, {"smiles": "CCN(CC)C(=O)N1c2ccccc2CC(N(CC)CC)c2ccccc21", "note": "(stereo not drawn)", "inhibition": "-19.4% (inactive)"}, {"smiles": "C=CCN(CC=C)C(=S)Nc1ccc2nsnc2c1", "inhibition": "55.3% (active)"}, {"smiles": "CC(C)=C1C2C=CC1C(C(=O)Nc1cccc(C)c1)C2C(=O)O", "note": "(stereo not drawn)", "inhibition": "0.3% (inactive)"}, {"smiles": "O=c1[nH]c(SCC2CCCCO2)nc2ccccc12", "note": "(stereo not drawn)", "inhibition": "-2.3% (inactive)"}, {"smiles": "O=[N+]([O-])c1ccc(O)c(C=Nc2ccc3c(c2)OCCO3)c1", "inhibition": "52.8% (active)"}, {"smiles": "CNC(=S)Nc1ccc2nc(C)c(C)nc2c1", "inhibition": "38% (inactive)"}, {"smiles": "O=[N+]([O-])c1ccccc1/C=N/n1c(-c2cccnc2)n[nH]c1=S", "inhibition": "3.5% (inactive)"}, {"smiles": "O=C(NCCc1ccccc1)c1ccccc1F", "inhibition": "8.3% (inactive)"}, {"smiles": "N#Cc1ccc(C(=O)Nc2cc(S(=O)(=O)N3CCCC3)ccc2OCC(F)(F)F)cc1", "inhibition": "-0.6% (inactive)"}, {"smiles": "Oc1ccc(CN2CCc3ccccc3C2)c2cccnc12", "inhibition": "47.9% (inactive)"}, {"smiles": "COc1ccc(CC(=O)Nc2ccc(-c3cn4ccc(C)cc4n3)cc2)cc1", "inhibition": "-1.3% (inactive)"}, {"smiles": "Cc1nc(N)sc1-c1csc(N(C)c2ccc(O)cc2)n1", "inhibition": "56.3% (active)"}, {"smiles": "Oc1ccc(N=Nc2c(O)ccc3ccccc23)cc1", "inhibition": "20.8% (inactive)"}, {"smiles": "COc1ccc(S(=O)(=O)CCC(=O)N2c3ccccc3CC2C)cc1", "note": "(stereo not drawn)", "inhibition": "2% (inactive)"}, {"smiles": "CC(C)N1CC=C2C(C#N)=C(N)C(C#N)(C#N)[C@H](c3ccoc3)[C@H]2C1", "inhibition": "58.4% (active)"}, {"smiles": "CCCCOc1ccc(Nc2nc(C)cc(C)c2C#N)cc1", "inhibition": "6.1% (inactive)"}, {"smiles": "Nc1nc(SCC(=O)NCc2ccccc2)[nH]c(=O)c1NC(=O)c1ccccc1F", "inhibition": "9.7% (inactive)"}, {"smiles": "Cc1cc(C)n(CCCO)c(=O)c1C#N", "inhibition": "-3.9% (inactive)"}, {"smiles": "COc1ccc(C(C)=O)c2c(O)cccc12", "inhibition": "56.5% (active)"}, {"smiles": "O=C(O/N=C\\c1ccc(N2CCOCC2)c([N+](=O)[O-])c1)c1ccc(F)cc1", "inhibition": "8% (inactive)"}, {"smiles": "Nc1ccc2c(c1)-c1ccccc1S(=O)(=O)N2", "inhibition": "52.3% (active)"}, {"smiles": "Nc1ccccc1Nc1ccccc1", "inhibition": "-26.3% (inactive)"}, {"smiles": "Oc1ccc(C=Nc2cccc3ncccc23)c(O)c1", "inhibition": "38.7% (inactive)"}, {"smiles": "COc1cc(NC(=O)CCNC(=O)Cn2cnc3ccccc3c2=O)cc(OC)c1OC", "inhibition": "10.9% (inactive)"}, {"smiles": "OC(COCc1ccc(Cl)cc1)CN1CCN(CC(O)COCc2ccc(Cl)cc2)CC1", "note": "(stereo not drawn)", "inhibition": "-11.7% (inactive)"}, {"smiles": "CCOc1cc(/C=C2\\C(=O)N(c3ccc(C(N)=O)cc3)N=C2C)ccc1OC(=O)c1cccs1", "inhibition": "61.4% (active)"}, {"smiles": "Cc1cccc(N=Cc2cc(Br)cc(Cl)c2O)c1", "inhibition": "57.8% (active)"}]}]}
